Experimental data as given in the supplement of paper PMC8728848.
Only a selection was taken, and the strongest signals are over-represented in it overall.

Assays:
Assay in all cases: glycan array binding signal (z-score within array); higher = stronger binding
Details in all cases: glycan notation: IUPAC condensed, linker removed
[1] = target: GlcNAc(b1-3)Gal(b1-4)GlcNAc(b1-3)Gal(b1-4)GlcNAc(b1-3)Gal(b1-4)GlcNAc(b1-3)Gal(b1-4)GlcNAc(b1-2)Man(a1-3)[GlcNAc(b1-3)Gal(b1-4)GlcNAc(b1-3)Gal(b1-4)GlcNAc(b1-3)Gal(b1-4)GlcNAc(b1-3)Gal(b1-4)GlcNAc(b1-2)Man(a1-6)]Man(b1-4)GlcNAc(b1-4)[Fuc(a1-6)]GlcNAc
In short: (§1)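 Negative Z-scores can be read as non-binding. The Z-score is calculated within each array and then averaged across arrays of one protein sequence at different concentrations or buffers and across linkers. Arrays, 3228 in all, were curated from the Consortium for Functional Glycomics database and kept only where the protein sequence was available.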

[2] = target: GlcNAc(b1-3)Gal(b1-4)GlcNAc(b1-3)Gal(b1-4)GlcNAc(b1-3)Gal(b1-4)GlcNAc(b1-3)Gal(b1-4)GlcNAc(b1-2)[GlcNAc(b1-3)Gal(b1-4)GlcNAc(b1-3)Gal(b1-4)GlcNAc(b1-3)Gal(b1-4)GlcNAc(b1-3)Gal(b1-4)GlcNAc(b1-6)]Man(a1-6)[GlcNAc(b1-3)Gal(b1-4)GlcNAc(b1-3)Gal(b1-4)GlcNAc(b1-3)Gal(b1-4)GlcNAc(b1-3)Gal(b1-4)GlcNAc(b1-2)Man(a1-3)]Man(b1-4)GlcNAc(b1-4)[Fuc(a1-6)]GlcNAc
In short: as §1

[3] = target: GlcNAc(b1-3)Gal(b1-4)GlcNAc(b1-3)Gal(b1-4)GlcNAc(b1-3)GalNAc
In short: as §1

[4] = target: GlcNAc(b1-3)Gal(b1-4)GlcNAc(b1-6)[Gal(b1-3)]GalNAc
In short: as §1

[5] = target: GlcNAc(b1-3)Man
In short: as §1

[6] = target: GlcNAc(b1-4)GlcNAc(b1-4)GlcNAc(b1-4)GlcNAc(b1-4)GlcNAc
In short: as §1

[7] = target: Man(a1-2)Man(a1-6)[Man(a1-3)]Man(a1-6)[Man(a1-2)Man(a1-2)Man(a1-3)]Man(b1-4)GlcNAc(b1-4)GlcNAc
In short: as §1

[8] = target: MurNAc(b1-4)GlcNAc
In short: as §1

[9] = target: Neu5Ac(a2-3)Gal(b1-3)GalNAc(b1-4)[Neu5Ac(a2-8)Neu5Ac(a2-3)]Gal(b1-4)Glc
In short: as §1

[10] = target: Neu5Ac(a2-3)Gal(b1-3)GlcNAc(b1-2)Man(a1-3)[Neu5Ac(a2-3)Gal(b1-3)GlcNAc(b1-2)Man(a1-6)]Man(b1-4)GlcNAc(b1-4)GlcNAc
In short: as §1

[11] = target: Neu5Ac(a2-3)Gal(b1-3)GlcNAc(b1-6)GalNAc
In short: as §1

[12] = target: Neu5Ac(a2-3)Gal(b1-4)GlcNAc(b1-3)Gal(b1-3)GlcNAc
In short: as §1

[13] = target: Neu5Ac(a2-3)Gal(b1-4)[Fuc(a1-3)]GlcNAc(b1-3)GalNAc
In short: as §1

[14] = target: Neu5Ac(a2-3)[GalNAc(b1-4)]Gal(b1-4)Glc
In short: as §1

[15] = target: Neu5Ac(a2-6)Gal(b1-4)GlcNAc(b1-2)Man(a1-3)[Gal(b1-4)GlcNAc(b1-2)Man(a1-6)]Man(b1-4)GlcNAc(b1-4)GlcNAc
In short: as §1

[16] = target: Neu5Ac(a2-6)Gal(b1-4)GlcNAc(b1-2)Man(a1-3)[Neu5Ac(a2-6)Gal(b1-4)GlcNAc(b1-2)Man(a1-6)]Man(b1-4)GlcNAc(b1-4)[Fuc(a1-6)]GlcNAc
In short: as §1

[17] = target: Neu5Ac(a2-6)Gal(b1-4)GlcNAc(b1-2)Man(a1-6)Man(b1-4)GlcNAc(b1-4)GlcNAc
In short: as §1

[18] = target: Neu5Ac(a2-6)Gal(b1-4)GlcNAc(b1-3)Gal(b1-3)GlcNAc
In short: as §1

[19] = target: Neu5Ac(a2-6)Gal(b1-4)GlcNAc(b1-3)Gal(b1-4)GlcNAc(b1-3)Gal(b1-4)GlcNAc(b1-2)Man(a1-3)[Neu5Ac(a2-6)Gal(b1-4)GlcNAc(b1-3)Gal(b1-4)GlcNAc(b1-3)Gal(b1-4)GlcNAc(b1-2)Man(a1-6)]GalNAc
In short: as §1

[20] = target: Neu5Ac(a2-6)Gal(b1-4)GlcNAc(b1-3)Gal(b1-4)GlcNAc(b1-3)GalNAc
In short: as §1

[21] = target: Neu5Ac(a2-6)Gal(b1-4)GlcNAc(b1-3)Gal(b1-4)GlcNAc(b1-3)[Neu5Ac(a2-6)Gal(b1-4)GlcNAc(b1-3)Gal(b1-4)GlcNAc(b1-6)]GalNAc
In short: as §1

[22] = target: Neu5Ac(a2-8)Neu5Ac(a2-3)Gal(b1-3)GalNAc(b1-4)[Neu5Ac(a2-8)Neu5Ac(a2-3)]Gal(b1-4)Glc
In short: as §1

[23] = target: Neu5Ac(a2-8)Neu5Ac(a2-3)[Gal(b1-3)GalNAc(b1-4)]Gal(b1-4)Glc
In short: as §1

[24] = target: Neu5Ac9Ac(a2-6)Gal(b1-4)GlcNAc
In short: as §1

[25] = target: Neu5Gc(a2-6)Gal(b1-4)GlcNAc
In short: as §1

[26] = target: Neu5Gc(a2-8)Neu5Ac(a2-3)Gal(b1-4)GlcNAc
In short: as §1

B1: LlpA (Arthrobacter sp) (protein)
chain: MGSSHHHHHHSSGLVPRGSHMTLHPETALRPGAAATSPNSRYRLLYQTDGNLVLYGPDGPLWDSGTNGHGAGACIMQADGNLVLYGPNDEYVWDTETDNNPGSRLVIQDDGNAVIYRPDGSPLWATETCQPPGSADSHVLQSGSTLTPTHGIRSANGLYGLLYQTDGNLVFYGPDGPLWDSGTNGRGAGACIMQPDGNLVLYGPHDEYVWDTETDNNPGSRLVIQDDGNAVIYRPDGNPTWVTGTH
- glycan array binding signal (z-score) [1]: 2.07
- glycan array binding signal (z-score) [2]: 1.82
- glycan array binding signal (z-score) [3]: 0.18
- glycan array binding signal (z-score) [4]: -0.319
- glycan array binding signal (z-score) [5]: 1.02
- glycan array binding signal (z-score) [6]: 0.068
- glycan array binding signal (z-score) [7]: 0.31
- glycan array binding signal (z-score) [8]: -0.798
- glycan array binding signal (z-score) [9]: -0.752
- glycan array binding signal (z-score) [10]: -0.65
- glycan array binding signal (z-score) [11]: 0.849
- glycan array binding signal (z-score) [12]: 0.273
- glycan array binding signal (z-score) [13]: 1.8
- glycan array binding signal (z-score) [14]: 0.446
- glycan array binding signal (z-score) [15]: -0.376
- glycan array binding signal (z-score) [16]: 2.31
- glycan array binding signal (z-score) [17]: 0.4
- glycan array binding signal (z-score) [18]: -0.33
- glycan array binding signal (z-score) [19]: 2.47
- glycan array binding signal (z-score) [20]: 0.214
- glycan array binding signal (z-score) [21]: 0.568
- glycan array binding signal (z-score) [22]: 1.98
- glycan array binding signal (z-score) [23]: 0.321
- glycan array binding signal (z-score) [24]: 0.62
- glycan array binding signal (z-score) [25]: -0.005
- glycan array binding signal (z-score) [26]: -0.504
